Compounds with a hit are over-represented: about 0.67% of the library has one in this group of screens.
Rango complex inh: Rango-importin beta binding inhibition. Q14974. Rango CFP/YFP FRET sensor + importin beta, 45 min. Potency, µM (titrated, usually from 92.2 µM), for inactives: at the highest dose inhibition of complex formation. 340,000 compounds, 0.031% hits;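 also: 0% = DMSO wells and 100% = buffer wells lacking importin beta; nearly all actives have a fitted effect of over 15% in size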
Target sequence (Q14974 whole entry, looked up): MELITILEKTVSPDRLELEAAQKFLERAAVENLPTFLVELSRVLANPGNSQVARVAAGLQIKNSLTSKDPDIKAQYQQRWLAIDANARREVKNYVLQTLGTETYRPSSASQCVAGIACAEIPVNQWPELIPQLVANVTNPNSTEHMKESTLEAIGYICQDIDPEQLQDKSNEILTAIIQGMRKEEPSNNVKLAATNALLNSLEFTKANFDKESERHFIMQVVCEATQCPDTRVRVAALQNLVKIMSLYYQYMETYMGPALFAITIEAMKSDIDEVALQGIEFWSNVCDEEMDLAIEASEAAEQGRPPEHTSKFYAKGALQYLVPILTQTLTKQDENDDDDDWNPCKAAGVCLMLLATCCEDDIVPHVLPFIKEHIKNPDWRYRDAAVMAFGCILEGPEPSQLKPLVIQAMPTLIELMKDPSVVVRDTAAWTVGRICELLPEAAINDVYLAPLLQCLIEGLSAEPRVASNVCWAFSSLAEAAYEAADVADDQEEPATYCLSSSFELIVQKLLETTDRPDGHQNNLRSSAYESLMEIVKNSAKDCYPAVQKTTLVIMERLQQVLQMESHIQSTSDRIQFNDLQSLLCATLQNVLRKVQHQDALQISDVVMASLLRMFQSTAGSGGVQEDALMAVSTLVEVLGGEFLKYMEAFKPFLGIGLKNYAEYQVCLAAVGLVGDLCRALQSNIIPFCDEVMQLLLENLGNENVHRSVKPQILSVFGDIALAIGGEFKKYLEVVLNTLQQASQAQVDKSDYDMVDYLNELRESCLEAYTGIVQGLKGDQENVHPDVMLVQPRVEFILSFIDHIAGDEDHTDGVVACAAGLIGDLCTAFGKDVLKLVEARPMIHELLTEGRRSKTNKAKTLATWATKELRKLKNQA
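FRET biosensor (snurportin 1 IBB flanked by EYFP and cerulean), 50 nM, with compound 5 min, then 0.125 microM importin beta in PBS, 1 mM DTT, 0.02% Tween-20, 0.1% BSA. CFP/YFP ratio read after 45 min at room temperature; pre-read flags interference.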
gsp antag: antagonists of gsp mutant (McCune-Albright syndrome). gsp-mutant cells, cAMP HTRF, 30 min. Potency, µM (series often up to 76.9 µM), for the others: top-dose activity change, negative = inhibition, most hits filed as inhibitors. 340,000 compounds, 0.4% hits; calls by dose curve; cell line not stated here;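 also: intracellular cAMP measured with PDE inhibitor Ro 20-1724 present during compound exposure; % is scaled to controls: 0 for no effect and ±100 for the full control effect; nearly all actives have a fitted effect of over 65% in size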
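G418-selected cells were plated in DMEM/10% FBS for 16-24 h at 37C, then treated with compounds plus the PDE inhibitor […] (300 uM solution added) for 30 min at 37C. Intracellular cAMP was measured by HTRF after 30 min lysis at room temperature.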
S-ASM inh: inhibitors of human secretory acid sphingomyelinase; placental ASM, HMU-PC fluorogenic substrate, 60 min; 340,000 compounds, 0.006% hits; Potency, µM (series often up to 57.5 µM), for the others: at the top dose activity change, negative = inhibition, hits mostly inhibitors; AID 504937; active = well fitted inhibition curve with a large enough effect; inconclusive = small, poorly fitted or top-dose-only effect; inactive = no such curve, though single readings can be large or run the other way
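Fluorogenic HMU-PC substrate (9 uM final) is turned over by placental ASM in 60 min at 37 C after a 10 min compound preincubation. Reaction ended by alkaline stop (pH 10), with fluorescence read at 386/447 nm.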
Rango release inh: inhibition of RanGTP-driven Rango-importin beta dissociation; AID 540253; O95149+P62826; 340,000 compounds, 0.071% hits; Potency, µM (highest dose often 46.1 µM), without a hit: top-dose activity change, negative = inhibition; Biochemical FRET Rango-importin beta, RanGTP-induced dissociation; also: % of control where 0% means no effect; nearly all actives have a fitted effect of over 45% in size
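Rango FRET biosensor (snurportin-1 IBB flanked by N-terminal EYFP and C-terminal CFP10) at 0.1 uM, with 0.25 uM importin beta in PBS, 1mM DTT, 0.02% Tween-20, 0.1% BSA. 0.6 uM Ran, 2mM GTP and 0.2 uM RCC1 were then added for 45 min at room temperature. Inhibition read as loss of FRET rise.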
gsp ag: gsp mutant agonism | gsp mutant cells, cAMP HTRF, 30 min | Potency, µM (highest dose often 76.9 µM), without a hit: at the top dose activation (cAMP increase), most hits filed as activators | 340,000 compounds, 0.13% hits; active = well fitted activation curve with a large enough effect; inconclusive = small, poorly fitted or top-dose-only effect, or another doubt; inactive = no such curve, though single readings can be large or run the other way; cell line not stated here;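 also: phosphodiesterase inhibitor Ro 20-1724 added with compounds to block cAMP breakdown; nearly all actives have a fitted effect of over 60% in size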
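Cells stably selected in G418 were plated at 2000/well, grown 16-24 hr, then given compounds in DMSO with the PDE inhibitor […] (300 uM solution added) for 30 min at 37C; cAMP was read by HTRF.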
An asterisk follows results filed as active; ? = inconclusive; . = no result given; [ ] = remark or other dose. Unless noted, calls follow the shape of the full dose curve. Potency is read from the fitted curve at half-maximal effect.

SMILES	Rango complex inh	gsp antag	S-ASM inh	Rango release inh	gsp ag
CC(=O)N1c2ccc(S(=O)(=O)N3CCC(C(=O)NCc4ccc(Cl)cc4)CC3)cc2CC1C (stereo not drawn)	2%	?	-2%	-9%	1%
Cc1ccc(CCNC(=O)C(C)n2nc(C)c3c(C)n(-c4ccccc4)nc3c2=O)cc1 (stereo not drawn)	0%	-7%	1%	11%	19%
CCSc1nc(N2CCOCC2)c2c(c1C#N)CC(C)(C)N(C)C2	?	10%	1%	?	?
COc1ccc(C(CNC(=O)C(C)(C)Oc2ccc(Cl)cc2)N2CCOCC2)cc1 (stereo not drawn)	1%	-11%	.	?	11%
COC(=O)c1sc(N2C(=O)C(O)=C(C(=O)c3ccc(C)o3)C2c2ccc(OC)c(OC)c2)nc1C (stereo not drawn)	?	10%	6%	?	3.5µM*
Cc1ccc(/C=C2\SC(=S)N(CCC(=O)NNC(=O)c3ccccc3O)C2=O)cc1	1%	1%	-2%	0%	15%
COc1cc2c(cc1NC(=O)CSc1ccccc1)oc1ccccc12	-1%	?	0%	5%	17%
CCCOC(=O)c1cccc(Nc2nc(-c3cccnc3)nc3ccccc23)c1	-3%	?	-22%	15%	14%
COc1cc2c(cc1NC(=O)Nc1ccc(C)cc1)oc1ccccc12	-13%	-22%	-13%	-12%	-35%
O=C(Nc1ccc(S(=O)(=O)Nc2nccs2)cc1)c1cnc(Cl)c(Cl)c1	?	-24%	-3%	10µM*[inhibitor]	3%
CCO[C@H]1OC(C(=O)N2CCN(Cc3ccc4c(c3)OCO4)CC2)=C[C@@H](C(C)(C)C)[C@@H]1CCCO	-2%	7.9µM*	6%	7%	.
Nc1ccc2nc(SCc3ccc([N+](=O)[O-])cc3)sc2c1	0%	9%	-7%	30%	5%
COc1cc(C2C(C#N)=C(C)NC(C)=C2C#N)cc(OC)c1OC	0%	11%	8%	-9%	8.9µM*
COCCn1c(CN2CCN(C(=O)c3ccco3)CC2)nc2c1c(=O)n(C)c(=O)n2C	5%	-5%	2%	-11%	18µM*
Cc1cc2c(c(=O)o1)C1(C(=O)N(CC(=O)O)c3ccccc31)C(C#N)=C(N)O2 (stereo not drawn)	?	4%	7%	15µM*[inhibitor]	-6%
CC(C)c1nnc(NC(=O)CCCCCN2C(=O)C3C4C=CC(C4)C3C2=O)s1 (stereo not drawn)	-2%	-7%	2%	-10%	-23%
Cc1nnc(NC(=O)CSc2cn(Cc3ccccc3)c3ccccc23)s1	4%	-13%	-3%	26%	16µM*
Cc1cc(C)c(NC(=O)CC(C)(C)C)c(Cl)c1	0%	5%	-6%	10%	5%
COC(=O)NC1CCC(NC(=O)OC)CC1 (stereo not drawn)	1%	-8%	2%	-4%	2%
CCOC(=O)COc1cc(-n2c(=S)[nH]c3cc(OC)c(OC)cc3c2=O)c(Cl)cc1Cl	-1%	13µM*	-25%	6%	-3%[15.4 µM]
Cc1cccc(N2CCN(C(=O)C3CCN(c4ncnc5c4nc4n5CCCCC4)CC3)CC2)c1C	-2%	?	-17%	-13%	-5%
COc1ccc(-n2c(C)cc(C(=O)COC(=O)c3ccc(O)cc3O)c2C)cc1	7%	32µM*	-12%	0%	4%
CSc1nc2ccccc2n1Cc1c(Cl)cccc1Cl	2%	40µM*	-8%	-16%	-6%
Cc1sc2ncnc(N3CCC(C(=O)NNC(=O)COc4ccc(Br)cc4)CC3)c2c1C	2%	32µM*	-15%	23%	-17%[15.4 µM]
COc1ccccc1CNC(=O)CCCc1nnc2n(C)c(=O)c3sccc3n12	-3%	-2%	-2%	-14%	14µM*
CCOC(=O)/C=c1/s/c(=C/c2ccccc2OC)c(=O)n1CC(=O)N1CCOCC1	?	-16%	46%	-29%	-9%
CCC(C)Sc1cc(-c2nc3cc(C)ccn3c2NC2CCCCC2)ccc1OC (stereo not drawn)	?	32µM*	152%	-24%	?

Screening results deposited in PubChem BioAssay by National Center for Advancing Translational Sciences (NCATS).
